# Source: PubChem BioAssay (NCATS)
# Records with an inconclusive call do not appear. A number with no mark means an inactive call. Calls of active or inactive are those of the source. The call rests on the fitted dose curve; in most records, active means well fitted inhibition curve with a large enough effect; inconclusive means small, poorly fitted or top-dose-only effect; inactive means flat fitted curve, though single readings scatter. Where a SMILES comes first, the peptide text is derived from it. [ ]: non-standard residue; d: D form. dPhe(4-Cl) = N[C@H](Cc1ccc(Cl)cc1)C(=O)O; d2Nal = N[C@H](Cc1ccc2ccccc2c1)C(=O)O; dCit = NC(=O)NCCC[C@@H](N)C(=O)O; d3Pal = N[C@H](Cc1cccnc1)C(=O)O
# How the values were obtained:
# CRL-7250 = normal cell line; test: Cytotoxic Profiling of Annotated Libraries Using Quantitative High-Throughput Screening (AID 1296008); conditions: Five cell lines viability, CellTiter-Glo ATP luminescence, 48-72 h; max response: active compounds read low; further: nearly all actives have a fitted effect of over 60% in size
# Outline: (§1)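 Compounds were pin-transferred onto cells and incubated 48 or 72 hr at 37 degree Celsius, 95% humidity. CellTiter-Glo was added, plates sat 10 min at room temperature, then ATP-coupled luminescence was imaged as the viability read-out.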
# HEK293 = test: as above; conditions: Five cell lines viability, CellTiter-Glo ATP luminescence, 48-72 h; max response: active compounds read low
# Outline: as §1
# On the % scale 0 is the no-effect control and ±100 the full control effect; potency means the concentration at half of the fitted maximal effect.
smiles,measurement,setting,value
C=C[C@@]12COC(=O)C(=C)C1[C@@H](O)[C@H](C(=C)C(=O)OC)[C@@H](OC(=O)C(=C)CO)C2 (stereo partly specified),max response,CRL-7250,-22.2%
same,Potency,HEK293,10000 nM (active)
Cc1[nH]c2ccccc2c1CCNC(=O)c1ccccc1F,max response,CRL-7250,-5.45%
same,max response,HEK293,2.26%
COc1cccc(-c2cc(NCc3ccc4c(c3)OCO4)nc(N)n2)c1,Potency,CRL-7250,920 nM (active)
same,Potency,HEK293,184 nM (active)
CC12CCC(C(OC3OC(COC4OCC(O)(CO)C4O)C(O)C(O)C3O)C1)C(C)(C)O2 (stereo unspecified),max response,CRL-7250,2.4%
same,max response,HEK293,-9.12%
C=C1CC[C@@H]2[C@@](C)(CO[C@@H]3O[C@H](CO)C(O)[C@H](O)C3O)[C@H](O)CC[C@@]2(C)[C@@H]1CC/C(C)=C/CO (stereo partly specified),outcome,CRL-7250,inactive
same,max response,HEK293,1.32%
C[C@@H]1CC[C@]2(C(=O)OC3OC(CO)C(O)C(O)C3O)CC[C@]3(C)C(=CCC4[C@@]5(C)CC[C@H](O)[C@](C)(C(=O)O)C5CC[C@]43C)C2[C@]1(C)O (stereo partly specified),outcome,CRL-7250,inactive
same,max response,HEK293,-6.18%
CC(=O)N[C@H](Cc1ccc2ccccc2c1)C(=O)N[C@H](Cc1ccc(Cl)cc1)C(=O)N[C@H](Cc1cccnc1)C(=O)N[C@@H](CO)C(=O)N[C@@H](Cc1ccc(O)cc1)C(=O)N[C@H](CCCNC(N)=O)C(=O)N[C@@H](CC(C)C)C(=O)N[C@@H](CCCN=C(N)N)C(=O)N1CCC[C@H]1C(=O)N[C@H](C)C(N)=O (Ac-[d2Nal][dPhe(4-Cl)][d3Pal]SY[dCit]LRP[dA]-NH2),max response,CRL-7250,-7.92%
same,max response,HEK293,-0.834%
Cc1ccccc1C#Cc1ccc(CCC(=O)O)cc1,max response,CRL-7250,-3.17%
same,max response,HEK293,-13.9%
CC(C)[C@H]1CC[C@@]2(O)COC(=O)[C@H]2[C@@H]1/C=C(\CO)C(=O)O,max response,CRL-7250,-25.6%
same,max response,HEK293,2.97%
COc1cc2c(cc1OC)-c1[nH]nc(Nc3cccc(F)c3)c1C2,Potency,CRL-7250,461 nM (active)
same,Potency,HEK293,130 nM (active)
COc1cc2oc(-c3ccc(O)cc3O)cc2c(OC)c1CC=C(C)C,max response,CRL-7250,-1.99%
same,max response,HEK293,3%
C[C@@H]1C[C@@H]2O[C@H]2/C=C\C=C\C(=O)Cc2c(Cl)c(O)cc(O)c2C(=O)O1,Potency,CRL-7250,4530 nM (active)
same,Potency,HEK293,286 nM (active)
COC(=O)C[C@H]1C(C)(C)[C@H](OC(C)=O)C2CC3=C4CC(=O)O[C@@H](c5ccoc5)[C@]4(C)CCC3[C@@]1(C)C2=O (stereo partly specified),max response,CRL-7250,3.53%
same,max response,HEK293,-19.9%
COc1cc(N)c(Cl)cc1C(=O)NC[C@@H]1CCN2CCC[C@@H]12,max response,CRL-7250,-16.7%
same,max response,HEK293,-3.94%
C=CC(C)(O)CC/C=C(\C)C(=O)OC1C(O)C(CO)OC(OC(=O)C23CCC(C)(C)CC2C2=CCC4C5(C)CCC(OC6OC(COC7OCC(OC(C)=O)C(O)C7OC7OC(COC(C)=O)C(O)C(O)C7O)C(O)C(O)C6O)C(C)(C)C5CCC4(C)C2(C)C(O)C3O)C1OC1OCC(OC2OCC(O)C(OC3OCC(O)C(O)C3O)C2O)C(O)C1O (stereo unspecified),max response,CRL-7250,-9.65%
same,max response,HEK293,-3.37%
C=C1CCC2C(C(C)(C)O)CCC2(C)CC(O)C(=C)CCC1O (stereo unspecified),max response,CRL-7250,-17.3%
same,max response,HEK293,2.07%
COc1cc2c(cc1OC)CC(=O)N(CCCNC[C@H]1Cc3cc(OC)c(OC)cc31)CC2,outcome,CRL-7250,inactive
same,max response,HEK293,-6.01%
OC[C@H]1O[C@@H](OC(CCCCc2ccc(O)cc2)CCc2ccc(O)cc2)[C@H](O)[C@@H](O)[C@@H]1O (stereo partly specified),max response,CRL-7250,-35.2%
same,max response,HEK293,-49.4%
NCCCNc1ccc(Nc2nccc(Nc3cc(C4CC4)[nH]n3)n2)cc1,Potency,CRL-7250,731 nM (active)
same,Potency,HEK293,1030 nM (active)
C[S+](CC[C@H](N)C(=O)[O-])C[C@H]1O[C@@H](n2cnc3c(N)ncnc32)[C@H](O)[C@@H]1O (stereo partly specified),max response,CRL-7250,-13.4%
same,max response,HEK293,3.53%
O=C(OC[C@@]1(O)CO[C@@H](O[C@H]2[C@H](Oc3ccc(O)cc3)O[C@H](CO)[C@@H](O)[C@@H]2O)[C@@H]1O)c1ccc(O)cc1,outcome,CRL-7250,inactive
same,max response,HEK293,-7.32%
C[C@@H]1O[C@@H](O[C@H]2[C@@H]3C=CO[C@@H](O[C@@H]4O[C@H](CO)[C@@H](O)[C@H](O)[C@H]4O)[C@@H]3[C@@]3(CO)O[C@@H]23)[C@H](OC(=O)/C=C/c2ccc(O)c(O)c2)[C@H](O)[C@H]1O,outcome,CRL-7250,inactive
same,max response,HEK293,-5.61%
OC[C@H]1O[C@@H](O[C@H]2[C@H](OCCc3ccccc3)O[C@H](CO)[C@@H](O)[C@@H]2O)[C@H](O)[C@@H](O)[C@@H]1O,outcome,CRL-7250,inactive
same,max response,HEK293,-0.444%
C=CC(C)(C)c1[nH]c2ccccc2c1C[C@@H]1NC(=O)[C@H](Cc2c[nH]c3ccccc23)NC1=O,max response,CRL-7250,3.43%
same,max response,HEK293,-1.95%
C[C@@]12C[C@]3(O)O[C@H](O1)[C@]1(COC(=O)c4ccccc4)[C@H]3C[C@@]12O[C@@H]1O[C@H](CO)[C@@H](O)[C@H](O)[C@H]1O,max response,CRL-7250,0.654%
same,max response,HEK293,0.308%
CNC(=O)c1ccccc1Nc1nc(Nc2ccc3c(c2OC)CCCC(N2CCN(CCO)CC2)C3)ncc1Cl (stereo unspecified),Potency,CRL-7250,7310 nM (active)
same,Potency,HEK293,5170 nM (active)
COC(=O)[C@H](O)[C@H]1C(C)(C)[C@H](OC(=O)C(C)C)[C@@]2(O)C(=O)[C@]1(C)C1CC[C@]3(C)C(CC(=O)O[C@H]3c3ccoc3)[C@]13O[C@@H]32 (stereo partly specified),max response,CRL-7250,-16.9%
same,max response,HEK293,-5.39%
CC1(C)CCCC2(C)C1C(O)C=C(CO)C2(O)CO (stereo unspecified),outcome,CRL-7250,inactive
same,max response,HEK293,-0.916%
FC(F)(F)c1ccc(Nc2nc(-c3c(C(F)(F)F)nc4ccccn34)cs2)cc1,Potency,CRL-7250,5800 nM (active)
same,Potency,HEK293,326 nM (active)
COCC1OC(OC(C)(C)C2CCC3(C)C=C(C4CCC5C4(C)CC(O)C4OC(C(C)(C)OC6OC(CO)C(O)C(O)C6NC(C)=O)CCC45C)CCC3O2)C(NC(C)=O)C(O)C1O (stereo unspecified),max response,CRL-7250,2.51%
same,max response,HEK293,-5.83%
C[C@@H]1CC[C@]2(C(=O)O[C@@H]3O[C@H](CO)[C@@H](O)[C@H](O)[C@H]3O)CC[C@]3(C)C(=CCC4[C@@]5(C)C[C@@H](O)[C@H](O)[C@@](C)(C(=O)O[C@H]6[C@H](O)C[C@@]7(C)C(CC[C@]8(C)C7CC=C7[C@H]9[C@](C(=O)O[C@@H]%10O[C@H](CO)[C@@H](O)[C@H](O)[C@H]%10O)(CC[C@@H](C)[C@@]9(C)O)CC[C@]78C)[C@@]6(CO)C(=O)O)C5CC[C@]43C)[C@@H]2[C@]1(C)O (stereo partly specified),outcome,CRL-7250,inactive
same,max response,HEK293,-9.28%
CC(C)(C)OC(=O)N1CCC(OCc2nc(-c3ccncc3)no2)CC1,max response,CRL-7250,-15.9%
same,max response,HEK293,0.811%
O=C(NCc1cccc(O)c1)c1cc2cc(F)ccc2[nH]1,max response,CRL-7250,3.57%
same,max response,HEK293,-13.7%
C=C1CCC2C(C)(C(=O)OC)CCCC2(C)C1CCC(C)CC(=O)O (stereo unspecified),outcome,CRL-7250,inactive
same,max response,HEK293,-9.98%
CC1=C(C(=O)O)/C(=C\CO[C@@H]2O[C@H](CO)[C@@H](O)[C@H](O)[C@H]2O)C(OC(=O)/C=C/c2ccc(O)cc2)C1 (stereo partly specified),max response,CRL-7250,-18%
same,max response,HEK293,0.858%
COC(=O)C1=CO[C@@H](O[C@@H]2O[C@H](CO)[C@@H](O)[C@H](O)[C@H]2O)C2C1C(=O)C[C@H]2C (stereo partly specified),max response,CRL-7250,-1.68%
same,max response,HEK293,-7.74%
O=C(O)c1cc(-c2c(-c3ccccc3)nn3ccccc23)n[nH]c1=O,outcome,CRL-7250,inactive
same,max response,HEK293,-2.65%
C[C@@H]1CC[C@@]2(OC1)O[C@H]1C[C@H]3[C@@H]4CC=C5C[C@@H](O)CC[C@]5(C)[C@H]4CC[C@]3(C)[C@H]1[C@@H]2C,max response,CRL-7250,3.2%
same,max response,HEK293,-1.54%
O=C1OCC(c2ccccc2)=C1Cc1ccccc1,max response,CRL-7250,-11.2%
same,max response,HEK293,0.652%
Cc1cc(Nc2nc(NC(C)c3ncc(F)cn3)ncc2Cl)n[nH]1 (stereo unspecified),outcome,CRL-7250,inactive
same,max response,HEK293,-3.92%
Cc1ccc(F)cc1C(=O)Nc1ccc(C(=O)N2Cc3cccn3Cc3ccccc32)c(Cl)c1,max response,CRL-7250,-11.2%
same,Potency,HEK293,9200 nM (active)
Cn1nc(C(C)(C)C)cc1C(=O)NC(Cc1cccc(Cl)c1)C(=O)NCC#N (stereo unspecified),outcome,CRL-7250,inactive
same,max response,HEK293,-17.2%
O=C(O)Cc1ccc2oc(-c3ccc(NC(=O)/C=C/c4ccc(Br)cc4)c(F)c3)nc2c1,max response,CRL-7250,4.13%
same,max response,HEK293,-7.74%
COC1/C=C/C(C)(O)C(SCC(N)C(=O)O)CC(=O)OC(C)C(C)CC/C=C/1C (stereo unspecified),max response,CRL-7250,1.64%
same,outcome,HEK293,inactive
COc1cc(C2Oc3c(OC)cc(CCCO)cc3C2CO)ccc1O[C@H]1O[C@H](C)[C@@H](O)[C@H](O)[C@@H]1O (stereo partly specified),outcome,CRL-7250,inactive
same,max response,HEK293,-0.663%
N#C[C@@H]1CCCN1C(=O)CNC12CC3CC(CC(O)(C3)C1)C2,max response,CRL-7250,2.02%
same,max response,HEK293,-12.1%
CC1C(=O)OCC2=CCN3CCC(OC(=O)C(C)(O)C1(C)O)C23 (stereo unspecified),outcome,CRL-7250,inactive
same,max response,HEK293,-9.35%
CC(C)(C)NS(=O)(=O)c1cncc(-c2cc(F)c3nc(N)nn3c2)c1,outcome,CRL-7250,inactive
same,max response,HEK293,-1.27%
Cc1cccc(S(=O)(=O)N2CCC[C@@H]2CCN2CCC(C)CC2)c1,max response,CRL-7250,-2.64%
same,max response,HEK293,-20.7%
C[C@H](NC(=O)CCc1nc2ccccc2c(=O)[nH]1)c1ccccc1,max response,CRL-7250,-24%
same,max response,HEK293,-7.11%
C=C1C[C@@]23CCC4[C@@](C)(CCC[C@@]4(C)C(=O)OC)C2CC[C@@H]1C3 (stereo partly specified),outcome,CRL-7250,inactive
same,outcome,HEK293,inactive
COc1ccc2c(OC)c3ccoc3nc2c1OC,max response,CRL-7250,-6.93%
same,max response,HEK293,-25.3%
O=C1OCc2cc3cccc(O[C@@H]4O[C@H](CO)[C@@H](O)[C@H](O)[C@H]4O)c3c(O)c21,max response,CRL-7250,3.34%
same,max response,HEK293,-24.4%
